Drawing on PubChem BioAssay (NCI), this text covers growth inhibition for 40 compounds.

About 79,000 compounds went through this panel and 15% of them were active in at least one assay; those are over-represented in the sample as a whole. A number with no mark means an inactive call. The source made the active and inactive calls. No stated cut-off is given here; in the data, active means growth inhibition above about 70%; inactive means the rest.

The first experiment in a line: NCI Yeast Anticancer Drug Screen. Data for the rad50 strain (AID 155).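 Further: 0% = growth of vehicle-only cultures of the same strain.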 The conditions noted are these: S. cerevisiae rad50 strain growth inhibition; at 5.0 µM (retest, dose inferred, filed as 0.5); hits give high values. In outline:
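A DNA repair-deficient yeast mutant serves as the test organism; compound-induced growth inhibition is calculated against vehicle-treated cells.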
As for `CCOC(=O)/C=C(\CC(=O)OCC)C(=O)OCC`, the growth inhibition was -3%.
As for `Cc1cc(Cl)cc2c1NC(=O)C2(O)C(C)C(=O)c1ccc(Cl)cc1` (stereo not given), the growth inhibition was -2%.
On to `C=CS(=O)(=O)c1ccc([N+](=O)[O-])cc1`, for which the growth inhibition was -29%.
For the compound `Oc1cc(Br)ccc1/C=N/Nc1ccccn1`, the growth inhibition is -8%.
Same read-out and setting: to `CC(C)C(CC(C)(C)C)OC(=O)Nc1cccc2ccccc12` (stereo not given) belongs 0%.
Consider `CC(=O)[O-].O=C(N/N=C/c1ccccc1[O-])c1ccccc1.[Zn+2]`, for which the growth inhibition was -3%.
`COc1cc(C2C(C(=O)Nc3ccc(Cl)c(Cl)c3)=C(C)NC(C)=C2C(=O)Nc2ccc(Cl)c(Cl)c2)ccc1O`: the growth inhibition is 19%.
Turning to `[Ce+3].[Cl-].[O-]/N=C(\c1ccccc1)c1ccccn1.[O-]/N=C(\c1ccccc1)c1ccccn1.[O-]/N=C(\c1ccccc1)c1ccccn1`, the growth inhibition is 36%.
For the compound `CCCCCCCCN1C(=O)c2ccccc2S1(=O)=O`, the growth inhibition is -2%.
Same read-out and setting: to `CC(=O)N(C1=C(Cl)C(=O)c2ccccc2C1=O)c1ccc(C)cc1` belongs 99% (active).
For the compound `COc1ccc(Cl)c(-c2cc(OC)c(N=N/C(=N/Nc3ccc([N+](=O)[O-])cc3)c3ccc([N+](=O)[O-])cc3)cc2Cl)c1`, the growth inhibition was 95% (active).
Consider `CCOC(=O)CSC(=S)N1CCOCC1`, for which the growth inhibition is -3%.
Still for that read-out and setting: the value for `CC1(C)COC(c2cccc(C(O)c3ccc(Cl)cc3)c2)=N1` (stereo not given) was 40%.
On the same count and under the same terms, to `COc1ccc(/C=C/C(C(=O)O)C(=O)O)cc1` belongs 19%; to `COc1ccc2c(Cc3ccc(O)cc3)cncc2c1O`, -1%; to `COC1=CC23C=CC1[C@@H](c1ccccc1)C2=C(C)C(=O)N3C(=O)NC1CCCCC1` (stereo not given in full), 21%.
Still for that read-out and setting: to `O=c1c2c3c(sc2nc2n1N=C(c1ccc(Br)cc1)CS2)CCCC3` belongs 1%.
As for `Cc1noc(NS(=O)(=O)c2ccc(N=Nc3cc(N=Nc4ccc(S(=O)(=O)Nc5onc(C)c5C)cc4)c4c(NC(=O)C(Cl)Cl)cccc4c3O)cc2)c1C` (tested in a mixture with another compound), the growth inhibition is 96% (active).
Regarding `CC(=O)OC1=CC2(OC(C)=O)CC(C)(C)C1C1C(=O)C=CC(=O)C12` (stereo not given), the growth inhibition was 8%.
As to `COC1CCC(/C(C#N)=C/c2ccco2)CC1` (stereo not given), the growth inhibition is 17%.
The same measure, in the same setting: to `CCN(CC)CCNc1cc(C)nc2c1ccc1c2ccc2c(NCCN(CC)CC)cc(C)nc21` belongs -3%; to `O=c1sc(=S)[nH]c2ccccc12`, -3%.
On the same count and under the same terms, to `Oc1c(Br)ccc2c(O)c(Br)ccc12` belongs 42%.
The same measure, in the same setting: the value for `Nc1ccccc1CCc1ccccc1` was 0%; that for `Cc1cc2c(cc1O)CC[C@@H]1[C@@H]2CC[C@]2(C)[C@@H](O)CC[C@@H]12` was -29%.
With `O=c1c2ccccc2sc2c([N+](=O)[O-])ccc(NCCNCCO)c12`, the growth inhibition is 57%.
In the case of `NC(=S)NNc1c([N+](=O)[O-])cnn(-c2ccccc2)c1=O`, the growth inhibition is 18%.
The same measure, in the same setting: to `COc1ccccc1NC(=O)c1ccccc1F` belongs -154%; to `COc1ccc(/C=C2\SC(=S)N(/C=C(/C#N)C(=O)c3ccc4ccccc4c3)C2=O)cc1OC`, -11%.
Still for that read-out and setting: to `COC(=O)C1(OC(=O)CCC(=O)O)C(=O)NC2=C1C(=O)c1ccccc1C2=O` (stereo not given) belongs 1%; to `Cc1cc(=O)c2c(ccc3cc4ccccc4cc32)[nH]1`, -6%.
Still for that read-out and setting: the value for `CCc1nc(N)nc(N)c1-c1ccc(N(C)Cc2ccccc2)c([N+](=O)[O-])c1` was 10%.
Regarding `O=C1CSC(c2ccccc2O)N1c1ccc(-n2c(-c3ccccc3)nc3ccccc3c2=O)cc1` (stereo not given), the growth inhibition was 2%.
Same read-out and setting: the value for `O=C(C[P+](c1ccccc1)(c1ccccc1)c1ccccc1)c1ccc(Br)cc1` was 67%.
On the same count and under the same terms, to `O=NN(CCCl)C(=O)Oc1ccc(OC(=O)N(CCCl)N=O)cc1` belongs 87% (active); to `Cc1cccc(C[N+](C)(C)CCCO)c1C`, 1%; to `CC(C)NC(=O)OCCS(=O)c1c(Cl)c(Cl)nn1C` (stereo not given), -15%.
For the compound `COC1=CC(=O)[C@H]2CC(C)=CC[C@]2(C)C1=O`, the growth inhibition is -3%.
On the same count and under the same terms, the value for `Oc1ccc(O)c2c(O)c3ccccc3c(O)c12` was 24%; that for `O=[N+]([O-])c1cc(Br)cc(Br)c1O` was -2%.

The experiment is the same for the next values; noted with them: S. cerevisiae rad50 strain growth inhibition; at 50.0 µM (retest, dose inferred, filed as 5.0); hits give high values.
With `CCOC(=O)/C=C(\CC(=O)OCC)C(=O)OCC`, the growth inhibition is 3%.
For `Cc1cc(Cl)cc2c1NC(=O)C2(O)C(C)C(=O)c1ccc(Cl)cc1` (stereo not given), the growth inhibition was 63%.
The same measure, in the same setting: the value for `C=CS(=O)(=O)c1ccc([N+](=O)[O-])cc1` was 98% (active); that for `Oc1cc(Br)ccc1/C=N/Nc1ccccn1` was 46%.
For the compound `CC(C)C(CC(C)(C)C)OC(=O)Nc1cccc2ccccc12` (stereo not given), the growth inhibition is 96% (active).
Take `CC(=O)[O-].O=C(N/N=C/c1ccccc1[O-])c1ccccc1.[Zn+2]`: the growth inhibition was 61%.
Same read-out and setting: to `COc1cc(C2C(C(=O)Nc3ccc(Cl)c(Cl)c3)=C(C)NC(C)=C2C(=O)Nc2ccc(Cl)c(Cl)c2)ccc1O` belongs 19%.
Turning to `[Ce+3].[Cl-].[O-]/N=C(\c1ccccc1)c1ccccn1.[O-]/N=C(\c1ccccc1)c1ccccn1.[O-]/N=C(\c1ccccc1)c1ccccn1`, the growth inhibition is 66%.
In the case of `CCCCCCCCN1C(=O)c2ccccc2S1(=O)=O`, the growth inhibition is 95% (active).
Same read-out and setting: the value for `CC(=O)N(C1=C(Cl)C(=O)c2ccccc2C1=O)c1ccc(C)cc1` was 99% (active); that for `COc1ccc(Cl)c(-c2cc(OC)c(N=N/C(=N/Nc3ccc([N+](=O)[O-])cc3)c3ccc([N+](=O)[O-])cc3)cc2Cl)c1` was 19%.
As for `CCOC(=O)CSC(=S)N1CCOCC1`, the growth inhibition was -2%.
The same measure, in the same setting: the value for `CC1(C)COC(c2cccc(C(O)c3ccc(Cl)cc3)c2)=N1` (stereo not given) was 99% (active); that for `COc1ccc(/C=C/C(C(=O)O)C(=O)O)cc1` was 65%; that for `COc1ccc2c(Cc3ccc(O)cc3)cncc2c1O` was 6%.
Same read-out and setting: to `COC1=CC23C=CC1[C@@H](c1ccccc1)C2=C(C)C(=O)N3C(=O)NC1CCCCC1` (stereo not given in full) belongs 21%; to `O=c1c2c3c(sc2nc2n1N=C(c1ccc(Br)cc1)CS2)CCCC3`, -11%; to `Cc1noc(NS(=O)(=O)c2ccc(N=Nc3cc(N=Nc4ccc(S(=O)(=O)Nc5onc(C)c5C)cc4)c4c(NC(=O)C(Cl)Cl)cccc4c3O)cc2)c1C` (tested in a mixture with another compound), 61%.
`CC(=O)OC1=CC2(OC(C)=O)CC(C)(C)C1C1C(=O)C=CC(=O)C12` (stereo not given): the growth inhibition was 14%.
Still for that read-out and setting: to `COC1CCC(/C(C#N)=C/c2ccco2)CC1` (stereo not given) belongs 22%; to `CCN(CC)CCNc1cc(C)nc2c1ccc1c2ccc2c(NCCN(CC)CC)cc(C)nc21`, 96% (active).
On the same count and under the same terms, to `O=c1sc(=S)[nH]c2ccccc12` belongs 10%; to `Oc1c(Br)ccc2c(O)c(Br)ccc12`, 93% (active); to `Nc1ccccc1CCc1ccccc1`, 79% (active).
The same measure, in the same setting: the value for `Cc1cc2c(cc1O)CC[C@@H]1[C@@H]2CC[C@]2(C)[C@@H](O)CC[C@@H]12` was -27%; that for `O=c1c2ccccc2sc2c([N+](=O)[O-])ccc(NCCNCCO)c12` was 98% (active).
As for `NC(=S)NNc1c([N+](=O)[O-])cnn(-c2ccccc2)c1=O`, the growth inhibition was 30%.
With `COc1ccccc1NC(=O)c1ccccc1F`, the growth inhibition is 41%.
Same read-out and setting: to `COc1ccc(/C=C2\SC(=S)N(/C=C(/C#N)C(=O)c3ccc4ccccc4c3)C2=O)cc1OC` belongs 98% (active); to `COC(=O)C1(OC(=O)CCC(=O)O)C(=O)NC2=C1C(=O)c1ccccc1C2=O` (stereo not given), 9%.
The same measure, in the same setting: to `Cc1cc(=O)c2c(ccc3cc4ccccc4cc32)[nH]1` belongs 41%.
For `CCc1nc(N)nc(N)c1-c1ccc(N(C)Cc2ccccc2)c([N+](=O)[O-])c1`, the growth inhibition was -13%.
Regarding `O=C1CSC(c2ccccc2O)N1c1ccc(-n2c(-c3ccccc3)nc3ccccc3c2=O)cc1` (stereo not given), the growth inhibition was 78% (active).
Same read-out and setting: to `O=C(C[P+](c1ccccc1)(c1ccccc1)c1ccccc1)c1ccc(Br)cc1` belongs 96% (active); to `O=NN(CCCl)C(=O)Oc1ccc(OC(=O)N(CCCl)N=O)cc1`, 92% (active); to `Cc1cccc(C[N+](C)(C)CCCO)c1C`, 1%.
For `CC(C)NC(=O)OCCS(=O)c1c(Cl)c(Cl)nn1C` (stereo not given), the growth inhibition is 62%.
Still for that read-out and setting: to `COC1=CC(=O)[C@H]2CC(C)=CC[C@]2(C)C1=O` belongs 2%; to `Oc1ccc(O)c2c(O)c3ccccc3c(O)c12`, 86% (active).
Still for that read-out and setting: to `O=[N+]([O-])c1cc(Br)cc(Br)c1O` belongs 19%.
